# Assay results as given in the supplement of paper PMC12632987.
# Over roughly 2,300 sequences, “median log2 fold change of GCK-ALFA target abundance (FLAG IP / Myc IP barcode read proportion)” has its median near 0.095; the lowest 2% begin near -0.47. The list comes from a sample in which the lowest values are over-represented; it also holds similar and randomly drawn sequences.
# B1: LC3A_23_609 (protein)
# chain: MYLIDFEVDLIGEPEEIEKIEKELLEALEEFLEENKDKIVDYEIEVEREELEDGRTYLSIRLKILIDGTREEAEALANEITTIASEIAPDAVISVEVEEV
# B2: LC3A_147_509 (protein)
# chain: YIVEIDIDLLVKNKVEEVKEKFKEIVEELKKKGYEVELEIEEEKIDENTYYVKVKITIKAETKEEAEEAANLTLDLLDKLEEELKEDILGSLISVEITEA
# B3: LC3A_free_39_2183 (protein)
# chain: SSEETKKLKEELLKLAEEEGEETKELAEKLIELIGEELERIKRLLELMKKLKEAGVDLKEALKEALELAEELKKKGKSKEEIAEAVLELMQDKYNLIPID
# B4: LC3A_free_26_2149 (protein)
# chain: DEFIDIVELDKAIDLLEELLKLLEENELASEEEKKLAKEALEEAKKETLESLKKALKLVEELLKLLKKNEKLPEETKKKLIKLAEEAIKHIKENIKIMES
# B5: LC3A_3_1540 (protein)
# chain: MDAAVAAALARLRAAGASAATLAAFEAAVAALRERGYDAALETLIAETDRLLGLSDALLLAFFEEVLELVETEDIDEEELIARIREIARTTLSEAEIEEL
# B6: LC3A_28_1107 (protein)
# chain: SSVDEENAKALAEAEKAAAAGEPAVITITVKSTDTQEDIDKKIETMEKIAEILKDVKDAAIIIDLDGEIPQEYLDKLADKGEEIEKKYPNITVIIALDEE
# B7: LC3A_3_1662 (protein)
# chain: AEELIEETLAWLREQGRSEETLEAAREAMTALKEKGYYEALETFAELLRELADLSDELLLELAEEVLELVETSDLDEESMTEEIREIARTIRSEAEIEEL
# B8: LC3A_132_247 (protein)
# chain: SEEELEKALEELKEILEKIVELLKAGKDPLPQIVKLEELAREIAKKLSLEETEKLVDEAIEYAEELFEKELDPNDEEARRTLDIIEMSLEGVLIEKELES
# B9: LC3A_132_246 (protein)
# chain: SEEEYKKALAELKEIIDKIVELLKEGKDPLPAIVELEEKAREIAEKLSLEETEKLVEETIEYAEKRFEEELDPNDEEARRTLDIIEMLLEGVLIEKELRS
# B10: LC3A_132_248 (protein)
# chain: SEEELKEALEELKEILEKIVEALKNGEDPLPLIVELEEKALEIAEKLSLEETEELIDEAKEYAEELFEEELDPNDEEARRTLDIIEMLLDGVLIEKELKS
# Biological target: MAP1LC3A, Q9H492
# Assay: median log2 fold change of GCK-ALFA target abundance (FLAG IP / Myc IP barcode read proportion) (log2 ratio); each designed protein is fused to an ALFA-tag nanobody in HEK293 cells to bring the named protein to FLAG-tagged glucokinase (GCK); Myc marks an untargeted standard; higher = target protein stabilised (more abundant)
# Settings: target protein: 3xFLAG-MCP-GCK-ALFA reporter; HEK293 landing pad (RPLP)
# Procedure: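 LABEL-seq trans screen in HEK293 landing-pad cells. Each de novo designed 100-aa effector handle, binding the indicated effector (E3 ligase, DUB or autophagy protein), is fused to a constant NbALFA target handle and induced with 2 ug/mL doxycycline. A FLAG-MCP-GCK-ALFA target and a Myc-MCP standard reporter were transfected, and after 48 h circRNA barcodes were recovered by anti-FLAG and anti-Myc IP and sequenced. The value is the median across barcodes (at least 3 per design) of log2(FLAG/Myc read-proportion ratio), with the two transfection replicates pooled. Negative values mean degradation and positive values mean stabilisation of the target.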
row,Binder,median log2 fold change
1,B1,-0.664
2,B2,-0.0549
3,B3,0.066
4,B4,-0.0408
5,B5,0.222
6,B6,0.154
7,B7,-0.0559
8,B8,-0.371
9,B9,-0.415
10,B10,-0.698
